Screening results from PubChem BioAssay.
GCN5L2 inh: qHTS Assay for Inhibitors of GCN5L2. Histone acetyltransferase KAT2A (Homo sapiens), Q92830. GCN5L2 HAT assay, ThioGlo1 CoA-SH fluorescence. Potency, µM (series often up to 58.9 µM), inactives show at the highest dose activity change, negative = inhibition, most hits filed as inhibitors. 0.21% of 390,000 active
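Free CoA generated was detected with ThioGlo1 (50uM) fluorescence at Ex340nm/Em540nm, read immediately and after 20 min at room temperature. Enzyme, 20 nM in HEPES pH 7.5 buffer, saw compounds 15 min before adding 75uM H3(1-25) peptide and 70uM acetyl-CoA.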
BLM helicase inh: qHTS Assay for Inhibitors of Bloom's syndrome helicase (BLM). RecQ-like DNA helicase BLM (Homo sapiens), P54132. recombinant BLM DNA unwinding, fluorescence dequenching. Potency, µM (top dose mostly 56.1 µM), for inactives: at the highest dose activity change, negative = inhibition, hits mostly inhibitors. 0.2% of 350,000 active;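 further: plate controls were vehicle for no effect and no enzyme for full effect; nearly all actives have a fitted effect of over 35% in size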
RGS4 inh: Inhibitors of Regulator of G Protein Signaling (RGS) 4: qHTS | Regulator of G-protein signaling 4 (Homo sapiens), P49798 | Transcreener GDP fluorescence polarization, RGS4-accelerated GTP hydrolysis | Potency, µM (top dose mostly 114 µM), for inactives: at the top dose activity change, negative = inhibition, actives largely listed as inhibitors | 0.039% of 390,000 active | AID 504845, 2011; further: nearly all actives have a fitted effect of over 75% in size
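MLSMR compounds (23 nl, pin-transferred) preincubated 10 min at room temperature with a 500nM (2x) first reagent, then RGS4 at 900nM (2x) plus Transcreener GDP mix added; fluorescence polarization (620/688 nm) read before and after 90 min at 30 °C.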
TDP1 block: qHTS Assay for Inhibitors of Tyrosyl-DNA Phosphodiesterase (TDP1) | AID 485290, 2010 | recombinant TDP1, AlphaScreen DNA substrate cleavage | Tyrosyl-DNA phosphodiesterase 1 (Homo sapiens), Q9NUW8 | Potency, µM (highest dose often 130 µM), inactives show at the top dose activity change, negative = inhibition, actives largely listed as inhibitors | 0.28% of 350,000 active; further: nearly all actives have a fitted effect of over 40% in size
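Tdp1 1 nM final; 15 min RT w/ cpd; substrate 15 nM, 5 min; beads 10 ug/ml, 10 min; AlphaScreen read. Neg ctrl: no enzyme.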
APEX1 inh: qHTS Assay for Inhibitors of the Human Apurinic/apyrimidinic Endonuclease 1 (APE1). AID 2517, 2012. 0.35% of 350,000 active. DNA repair nuclease/redox regulator APEX1 (Homo sapiens), P27695. Potency, µM (highest dose often 65.8 µM), for the others: at the highest dose activity change, negative = inhibition, actives largely listed as inhibitors. recombinant APE1, TAMRA/BHQ-2 abasic DNA cleavage fluorescence;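 further: plate controls were vehicle for no effect and reference inhibitor for full effect; nearly all actives have a fitted effect of over 55% in size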
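Incision of a quenched TAMRA/BHQ-2 THF abasic-site duplex (50 nM) by 0.75 nM APE1, after 15 min compound preincubation, measured as fluorescence increase over three 60 s reads. Values normalized to buffer, DMSO and NSC13755 control wells.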
RECQ1 inh: qHTS Assay for Inhibitors of RecQ-Like Dna Helicase 1 (RECQ1); RECQ1 DNA unwinding, red fluorescence kinetic read; 0.54% of 240,000 active; Potency, µM (highest dose often 57.3 µM), for the others: top-dose activity, negative = inhibition, hits mostly inhibitors; AID 2549, 2010; ATP-dependent DNA helicase Q1 (Homo sapiens), P46063;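 further: plate controls were vehicle for no effect and no enzyme for full effect; nearly all actives have a fitted effect of over 30% in size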
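50 nM RECQ1T1 preincubated 15 min with compound in Tris pH 8.0 buffer with MgCl2, DTT, Tween-20 and 2.5 ug/ml poly(dI-dC); started with 200 nM TAMRA/BHQ-2 forked duplex and 2 mM ATP. Unwinding read as fluorescence (525/598 nm), two reads 2 h apart.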
* hit, by the source's call; i = inactive; ? = inconclusive; / = not tested or not shown; ! = not confirmed by another sample; [ ] = dose if it differs, or a comment. Only some compounds are listed: those with a hit (about 0.87% of all), similar ones and a draw of the others. The call rests on the fitted dose curve; in most records, active means well fitted curve in the direction sought with a large enough effect; inconclusive means small, poorly fitted or top-dose-only effect, or another doubt; inactive means no such curve, though single readings can be large; an effect the other way counts as inactive or inconclusive. Unless noted, on the % scale 0 is the no-effect control and ±100 the full control effect; potency means the concentration at half of the fitted maximal effect.

SMILES | GCN5L2 inh | BLM helicase inh | RGS4 inh | TDP1 block | APEX1 inh | RECQ1 inh
O=C1NC(=S)N(Cc2ccco2)C(=O)/C1=C\c1cccs1 | 8.9µM* | 28µM* | / | / | 3.5µM* | 7.1µM*
NC(=O)[C@H](Cc1ccccc1)NC(=O)[C@H](Cc1c[nH]c2ccccc12)NC(=O)[C@@H]1CCCN1C(=O)[C@@H](N)Cc1ccc(O)cc1 | / | / | / | 1% | / | /
CC(C)c1ccc(N2C(=O)NC(=O)/C(=C\C=C\c3ccco3)C2=O)cc1 | ? | ? | ? | 2% | ? | 16µM*
CC[C@@H](CO)Nc1nc(NCc2ccccc2)c2ncn(C(C)C)c2n1 | ? | / | -10%[56.9 µM] | / | / | /
CC1CCC(C(C)C)C(=O)C1 (stereo unspecified) | ? | -12% | / | 12%[56.1 µM] | / | 8%
O=C(Nc1ccc2ccccc2c1)c1nn(C23CC4CC(CC(C4)C2)C3)cc1Br | -3% | 1% | -20% | -5% | 4.5µM* | -8%
CC(C)n1c(O)c(C2c3cc(Cl)ccc3Oc3[nH]c(=O)n(C(C)C)c(=O)c32)c(=O)[nH]c1=O (stereo unspecified) | 28µM* | 0% | -139% | 0% | 0% | -3%
CCOc1ccc2nc(N=Nc3c(O)[nH]c(=O)[nH]c3=O)sc2c1 | -1% | 1% | -31%[11.4 µM] | 40µM* | 1% | 13%
CCOC(=O)N1CCN(/[N+]([O-])=N/Oc2ccc([N+](=O)[O-])cc2[N+](=O)[O-])C(C)C1 (stereo unspecified) | / | -7% | ? | 4% | -3% | -11%
CC1(C)C(C(=O)O)N2C(=O)CC2S1(=O)=O (stereo unspecified) | 8% | -1% | / | 1% | 16% | i
C[C@H](CCC(=O)O)[C@H]1CC[C@@H]2[C@H]3[C@@H](CC[C@@]21C)[C@]1(C)CC[C@H](O)C[C@@H]1C[C@@H]3O | -7%[21.4 µM] | 1%[21.4 µM] | / | 7%[56.1 µM] | 16%[21 µM] | -4%[25.9 µM]
CCN(CC)c1ccc(/C=C2\C(=O)NC(=O)N(CC3CCCO3)C2=O)cc1 (stereo unspecified) | -5% | 2% | ? | 3% | 0% | -4%
CC1CC(C)CN(C(=O)C2CCC(CNc3c(N4CCCCC4)c(=O)c3=O)CC2)C1 (stereo unspecified) | ? | 0% | 33% | / | -2% | -2%
O=C(Nc1cccc(C(=O)Nc2cc(C(=O)Nc3ccc([S+](=O)([O-])[O-])c4cc([S+](=O)([O-])[O-])cc(SOOO)c34)ccc2F)c1)Nc1cccc(C(=O)Nc2cc(C(=O)Nc3ccc([S+](=O)([O-])[O-])c4cc([S+](=O)([O-])[O-])cc([S+](=O)([O-])[O-])c34)ccc2F)c1 | -23% | 126% | / | 2.2µM* | 2.8µM* | 11µM*
CC(=O)NNc1ccccc1 | / | / | / | 10% | -4% | 0%
O=C1NC(=O)N(c2ccccc2F)C(=O)/C1=C/c1ccc(Sc2nc3ccccc3[nH]2)o1 | ? | -21% | ? | 2% | ? | ?
COc1nc(C)nc(Cl)c1NC1=NCCN1 | -8% | 2% | 12%[56.9 µM] | 0% | 25% | -11%
C[C@@]12C(=O)OC(=O)[C@]1(C)[C@H]1CC[C@@H]2O1 | 39%[21.4 µM] | 2%[21.4 µM] | / | 12%[21 µM] | / | i
CCN1/C(=C\C=C\C2=[N+](CC)c3ccccc3C2(C)C)C(C)(C)c2ccccc21 | -6% | 7.9µM* | -20% | 8% | 32µM* | 28µM*
C=CC[C@]1(O)CC[C@H]2[C@@H]3CCC4=CCCC[C@@H]4[C@H]3CC[C@@]21C | / | / | / | / | 6% | /
CCOc1cc(OP(=S)(OC)OC)nc(CC)n1 | -14% | -3% | / | 7% | 12% | -18%
COc1ccc(C[C@H]2c3cc(OC)c(OC)cc3CCN2C)cc1OC | 8.9µM* | -4%[21.4 µM] | / | 1%[56.1 µM] | 2%[21 µM] | -11%[25.9 µM]
Cc1cc(C=C2C(=O)N(C)C(=S)N(C)C2=O)c(C)n1-c1ccncc1 | -7% | -9% | ? | 9% | -4% | 25µM*
CC[C@@H]1/C=C/C=C/C[C@H](C)[C@@H](O)[C@](C)(O)C(=O)[C@H](C)[C@@H](O)[C@H](C)C(=O)[C@H](C)[C@@H](O)[C@H](C)/C=C/C(=O)O[C@H]2[C@@H](C)[C@@H](CC1)O[C@@]1(CC[C@@H](C)[C@@H](C[C@H](C)O)O1)[C@@H]2C | -15% | / | ? | 13% | 3% | i
O=C1C[C@@H]2OCC=C3CN4CC[C@]56c7ccccc7N1[C@H]5[C@H]2[C@H]3C[C@H]46 | / | / | / | / | 1% | /
SMILES | GCN5L2 inh | BLM helicase inh | RGS4 inh | TDP1 block | APEX1 inh | RECQ1 inh
CCCCC/C=C\C/C=C\C/C=C\C/C=C\CCCC(=O)O | 22µM*! | ? | i | 9% | ? | 2.2µM*!
C/C1=C\[C@@H](C)C/C=C/[C@H]2[C@@H]3O[C@]3(C)[C@@H](C)[C@H]3[C@H](Cc4c[nH]c5ccccc45)NC(=O)[C@]32C(=O)/C=C/C(=O)[C@@H]1O | -1% | -15% | ? | -6% | 16µM* | i
On1ccccc1=S | 13µM* | / | -113% | / | 7% | /
O=C1C=Cc2ccccc2C1=O | 28µM* | -1% | / | -11% | ? | 28µM*
NC(Cc1ccc(Oc2cc(I)c(O)c(I)c2)c(I)c1)C(=O)O (stereo unspecified) | 14µM* | ? | / | / | / | /
CC(C)C[C@H](CN)CC(=O)O | / | / | / | / | 12% | /
CC(C)CCCC(C)C1CCC2C3CC(=O)[C@H]4CC(O)CC[C@]4(C)C3CC[C@@]12C (stereo partly specified) | -12% | -11% | / | -5%[56.1 µM] | 12% | -10%
